HCMV antiviral: blocks human cytomegalovirus replication; HFF cells, HCMV-luciferase reporter, 72 h; stronger effect = lower value; activity change, negative = inhibition, % at 57.5 µM; actives 4.5% (n = 410,000); in the data active means activity change below about -60%; inconclusive means no clear call, values can overlap the other calls; inactive means above about -39%
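Two-dose cell screen: HFF monolayers treated with compounds and infected with luciferase-expressing HCMV at 1 PFU/cell, 72 h at 37C, then lysed for luciferase measurement.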
FBPA Giardia inh: blocks Giardia fructose-bisphosphate aldolase activity | actives 0.71% (n = 290,000) | purified Giardia FBPA | Potency, µM (top dose mostly 59.6 µM), for the others: at the highest dose activity, negative = inhibition, hits mostly inhibitors | A8B2U2; further: potency means the concentration at half of the fitted maximal effect; nearly all actives have a fitted effect of over 55% in size
Target sequence (A8B2U2 whole entry, looked up): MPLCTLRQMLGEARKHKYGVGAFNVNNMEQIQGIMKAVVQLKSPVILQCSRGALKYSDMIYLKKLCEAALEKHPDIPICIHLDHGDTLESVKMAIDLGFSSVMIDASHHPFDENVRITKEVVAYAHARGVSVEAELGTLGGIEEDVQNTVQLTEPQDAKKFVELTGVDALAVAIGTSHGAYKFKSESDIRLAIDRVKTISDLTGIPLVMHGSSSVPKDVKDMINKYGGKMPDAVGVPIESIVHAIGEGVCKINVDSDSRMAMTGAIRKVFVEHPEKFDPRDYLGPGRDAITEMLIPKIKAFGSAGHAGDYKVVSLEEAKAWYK
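40 nM FBPA preincubated 10 min at RT with compound (up to 57.5 uM final), then substrate plus GAPDH/TPI/NAD/arsenate coupling and diaphorase/resazurin added. Fluorescence read after 20 min at RT, 525/598 nm.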
VACV mCherry inh: vaccinia inhibition (mCherry reporter); Vaccinia virus mCherry reporter infection, fluorescence; Potency, µM (doses to about 36.5 µM), without a hit: top-dose activity change, negative = inhibition, usual class: inhibitors; actives 0.63% (n = 310,000); AID 720579; calls by dose curve; tested in A549 cells; further: potency means the concentration at half of the fitted maximal effect; nearly all actives have a fitted effect of over 35% in size
Vaccinia Venus: inhibitors of vaccinia virus (Venus reporter). Vaccinia virus Venus reporter expression, fluorescence. Potency, µM (titrated, usually from 36.5 µM), for the others: at the top dose activity change, negative = inhibition, hits mostly inhibitors. AID 720580. actives 0.46% (n = 330,000); calls by dose curve; tested in A549 cells; further: potency means the concentration at half of the fitted maximal effect; nearly all actives have a fitted effect of over 30% in size
HCV inhibitor: HCV inhibition | Huh7.5.1 HCVcc-Cre infection, luciferase reporter, 44 h | Potency, µM (doses to about 41.8 µM), for inactives: at the highest dose activity change, negative = inhibition, hits mostly inhibitors | actives 3.4% (n = 340,000) | AID 651820; further: potency means the concentration at half of the fitted maximal effect
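Seed cells (1,000/well) for 4 h; treat with compound and infect with HCVcc-Cre, moi about 0.5. Incubate 44 h, then detect luciferase activity.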
FMDV antiviral: antivirals against foot and mouth disease virus | FMDV antiviral cell-based qHTS | actives 1.2% (n = 410,000) | Potency, µM (titrated, usually from 57.9 µM), without a hit: top-dose activity change, negative = inhibition, actives largely listed as inhibitors; calls by dose curve; tested in HEK293T cells; further: read-out not given here; potency means the concentration at half of the fitted maximal effect; nearly all actives have a fitted effect of over 45% in size
* = called active by the depositor; i = inactive; ? = inconclusive; . = no result shown; + = active, no number; [ ] = dose if it differs, or a comment. An excerpt weighted towards active compounds, which were near 7.5% of everything screened. Unless noted, the call rests on the fitted dose curve; in most records, active means well fitted curve in the direction sought with a large enough effect; inconclusive means small, poorly fitted or top-dose-only effect, or another doubt; inactive means no such curve, though single readings can be large; an effect the other way counts as inactive or inconclusive. On the % scale 0 is the no-effect control and ±100 the full control effect.

SMILES	HCMV antiviral	FBPA Giardia inh	VACV mCherry inh	Vaccinia Venus	HCV inhibitor	FMDV antiviral
O=C(C1CCCN(S(=O)(=O)c2cccc3nsnc23)C1)N1CCN(c2ccccc2)CC1 (stereo not given)	-40	.	-17%	-13%	.	?
CCc1ccc(C2N3CC4(C)CN2CC(c2ccccc2)(C3)C4=O)cc1 (stereo not given)	9	.	-9%	-5%	.	-6%
Fc1ccc(-c2nnc(CN3CCN(c4ccccn4)CC3)o2)cc1	4	.	-11%	-11%	.	-7%
Cc1ccc(NC(=O)c2cc(=O)c3ccccc3o2)cc1S(=O)(=O)N1CCCCC1	-69*	?	?	-25%	?	25µM*
O=[N+]([O-])c1cccc(S(=O)(=O)Nc2nc3ccccc3nc2Nc2cccc(S(=O)(=O)N3CCCCC3)c2)c1	-100*	1%	.	.	10µM*	?
C=CCn1cnc2c(c1=O)c1nc3ccccc3nc1n2-c1ccc(C)cc1	-22	3%	.	.	24%	.
CCOc1ccccc1N(C)C(=O)Cn1nc(Cc2ccncc2)c2ccccc2c1=O	-31	.	-14%	-7%	.	-8%
COc1ccc(/C=C/C(=O)O)cc1S(=O)(=O)N1CCCC1	103	10%	-10%	-8%	-1%	-7%
COc1ccc(CCNC(=O)C(C)n2nc(C)c3c(C)n(-c4ccc(C)cc4)nc3c2=O)c(OC)c1 (stereo not given)	-98*	13%	?	?	3.2µM*	?
CCOC(=O)c1ccc(NC(=O)CC2C(=O)N(c3ccc(F)cc3)C(=O)N2Cc2ccc3c(c2)OCO3)cc1 (stereo not given)	15	.	-8%	-8%	.	-26%
COc1ccc(CNCC(O)(c2ccc(Cl)cc2)c2ccc(Cl)cc2)cc1OC	18	4%	.	.	13µM*	?
CCOc1ccc(CN(C)C(=O)c2ccc3c(c2)NC(=O)C(C)S3)cc1OC (stereo not given)	-18	.	.	.	13µM*	?
CC(=O)Nc1ccc(NC(=O)c2ccco2)cc1	19	3%	.	.	7%	59%
OC(c1ccccc1)(c1ccccc1)C1CCN(CCCOc2ccc3c(c2)CCCC3)CC1	-34	.	?	?	.	?
CCOC(=O)N1CCN(C(=O)C(C)N(c2ccc(Oc3ccccc3)cc2)S(C)(=O)=O)CC1 (stereo not given)	-65*	4%	.	-11%	?	?
Cc1ccc(CN2[C@H](C)[C@H](c3ccccc3)OCCS2(=O)=O)cc1	.	.	-10%	-27%	.	.
CCOc1ccccc1C(=O)N(Cc1ccc(N(C)C)cc1)Cc1ccco1	?	.	i	-10%	.	0%
COc1ccc(NC(=O)CCCN2C(=O)/C(=C\c3ccco3)SC2=S)cc1	-101*	-23%	?	-30%	?	?
CC(C)[C@@H]1Cc2[nH]n(C)c(=O)c2[C@H](c2ccc(Cl)cc2)O1	-32	.	i	-4%	.	-11%
FC(F)(F)c1ccccc1-c1ccc2ncnc(NCc3cccnc3)c2c1	.	0%	.	.	.	-23%
CCN1CCN(Cc2c(O)ccc3c(=O)c(Oc4ccccc4Cl)c(C(F)(F)F)oc23)CC1	3	.	-10%	-7%	.	-28%
Cc1ccc(NCC(=O)Nc2cccc(S(=O)(=O)N(C)C)c2)cc1S(=O)(=O)N1CCCCCC1	-81*	.	?	?	10µM*	?
COc1ccccc1-c1oc2ccccc2c1C#CC(C)(C)O	60	.	2%	-9%	10µM*	-25%
CC(C)(C)C(=O)NCCCc1nc2ccccc2n1CCCOc1ccc(Cl)cc1	-84*	-4%	.	?	?	20µM*
Nc1nc(SCc2ccc([N+](=O)[O-])cc2)c2ncn([C@@H]3O[C@H](CO)[C@@H](O)[C@H]3O)c2n1	.	.	-12%	-10%	.	-7%
SMILES	HCMV antiviral	FBPA Giardia inh	VACV mCherry inh	Vaccinia Venus	HCV inhibitor	FMDV antiviral
COc1cccc(OCCNc2cc(N3CCCCC3)ccc2[N+](=O)[O-])c1	-28	2%	-18%	-14%	?	1%
C/C(=N/Nc1ccc(C(=O)O)cc1)c1ccc(O)c(O)c1O	-6	7.1µM*	-7%	13%	10%	-21%
Cc1ccc(S(=O)(=O)Nc2c(C)n(C)n(-c3ccccc3)c2=O)cc1C(=O)NCc1ccco1	-27	.	-7%	-19%	32µM*	-12%
CCC1=Nc2cc(C(=O)NCc3ccco3)ccc2Sc2ccc(Cl)cc21	-67*	-8%	-4%	?	?	-14%
CC(C)(C)c1ccc(C(=O)Nc2ccc(S(N)(=O)=O)cc2)cc1	-37	-10%	-22%	-19%	22µM*	-22%
CC1CC(C)CN(CCCNC(=O)c2cc3c(s2)-c2ccccc2OC3)C1 (stereo not given)	?	.	.	.	8.9µM*	-10%
O=C(Cn1c(=O)ccn(Cc2ccccc2)c1=O)Nc1cccc(S(=O)(=O)N2CCOCC2)c1	-19	.	-19%	-12%	-10%	-13%
COC(=O)c1c(C)[nH]c(C(=O)OCC(=O)N(CC(C)C)c2c(N)n(Cc3ccccc3)c(=O)[nH]c2=O)c1C	23	.	-22%	-22%	?	-12%
CC(C)c1nc(NCCO)c(C#N)c2c1CCCC2	-66*	7%	-13%[7.34 µM]	-16%[7.34 µM]	?	?
Cc1cc(C(=O)COC(=O)c2ccc(NC(=O)CC#N)cc2)c(C)n1CC(F)(F)F	-2	.	-18%	-14%	.	36%
CCn1c(=NC(=O)CCS(=O)(=O)c2ccccc2)sc2cccc(OC)c21	-74*	.	?	-30%	.	20µM*
COc1ccc2ncc3c(-c4ccc(C)c(C)c4)nn(CC(=O)Nc4ccccc4)c3c2c1	-92*	.	?	-29%	.	9%
COC(=O)[C@]1(C)CC[C@@]2(C)CC[C@@]3(C)C4=CCc5c(cc(O)c(O)c5C)[C@]4(C)CC[C@@]3(C)C2C1 (stereo not given in full)	.	-17%	20%	2%	.	20µM*
Cc1ccc(F)c(S(=O)(=O)NC(=O)C2(C)CCN2C(=O)CCC2CCCC2)c1 (stereo not given)	-16	.	-5%	7%	.	-17%
N#Cc1ccc(C(=O)Nc2ccn(-c3ccccc3)n2)cc1	-75*	-2%	-11%	-7%	?	-22%
O=C(NCCc1nc2ccccc2n1CCCOc1ccc2ccccc2c1)C1CCCCC1	.	.	3.2µM*	?	.	.
Cc1ccc2nc(C3CCN(S(=O)(=O)c4ccc5ccccc5c4)CC3)[nH]c2c1	-80*	8%	?	?	?	.
COc1ccccc1C(=O)Nc1ccc(S(=O)(=O)N2CCc3ccccc32)cc1	-29	-5%	-21%	-17%	-34%	.
CSc1sc(C)cc1C=O	9	-1%	i	0%	-12%	-8%
COc1ccc(C2=Nn3c(nnc3-c3cc(OC)cc(OC)c3)SC2)cc1	.	-4%	.	.	.	.
CCOC(=O)C1CCCN(C(c2ccccn2)c2c(C)[nH]c3ccccc23)C1 (stereo not given)	-87*	1%	i	1%	22%	5%
CC(C)c1ccc(C(=O)NCCCN2CCOCC2)cc1	-15	4%	.	.	1%	32%
